# ALOX12 inhib: inhibitors of human 12-lipoxygenase (ALOX12) | P18054 | Potency, µM (highest dose often 57.1 µM), most hits filed as inhibitors | purified 12-hLO, xylenol orange hydroperoxide absorbance | 150,000 compounds, 0.12% hits; also: nearly all actives have a fitted effect of over 55% in size
#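 Hydroperoxide output read as Fe(III)-xylenol orange absorbance, 573-to-405 nm ratio, after 30 min reaction with 40 uM arachidonic acid. Enzyme: 150 nM purified human 12hLO, 15 min compound preincubation; 25 mM Hepes pH 7.0, room temperature.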
# ALDH1A1 block: inhibitors of human aldehyde dehydrogenase 1A1 | Purified ALDH1A1, NADH fluorescence, propionaldehyde substrate | Potency, µM (series often up to 75.3 µM), most hits filed as inhibitors | 220,000 compounds, 7.3% hits | AID 1030; active = well fitted inhibition curve with a large enough effect, not every such curve was filed as active; inconclusive = small, poorly fitted or top-dose-only effect, or another doubt; inactive = no such curve, though single readings can be large or run the other way
# Target sequence (P00352 whole entry, looked up): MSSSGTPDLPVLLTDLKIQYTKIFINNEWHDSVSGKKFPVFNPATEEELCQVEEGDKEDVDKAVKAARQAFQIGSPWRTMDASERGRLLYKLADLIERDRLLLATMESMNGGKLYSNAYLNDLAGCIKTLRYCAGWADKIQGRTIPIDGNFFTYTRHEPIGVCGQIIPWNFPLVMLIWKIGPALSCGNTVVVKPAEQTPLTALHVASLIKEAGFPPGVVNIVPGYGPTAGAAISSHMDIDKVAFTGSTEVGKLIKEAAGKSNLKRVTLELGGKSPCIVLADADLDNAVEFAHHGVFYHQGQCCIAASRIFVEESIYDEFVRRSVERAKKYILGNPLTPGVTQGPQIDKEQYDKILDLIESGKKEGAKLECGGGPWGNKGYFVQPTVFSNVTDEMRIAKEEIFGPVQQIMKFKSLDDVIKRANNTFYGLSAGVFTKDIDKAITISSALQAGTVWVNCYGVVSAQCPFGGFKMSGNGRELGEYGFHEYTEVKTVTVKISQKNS
# IMPase inh: membrane-permeable compound that blocks inositol monophosphatase | CHO-M1 cells, IP1 accumulation, HTRF TR-FRET ratio | inhibition (IP1 accumulation), % at 46.1 µM | P97697 | 120,000 tested, under 10 active; active = well fitted curve in the direction sought with a large enough effect in the signal ratio, not every such curve was filed as active; inconclusive = small, poorly fitted or top-dose-only effect, or a change in a side signal; inactive = no such curve, though single readings can be large or run the other way; the % refers to the signal ratio;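 also: cells stimulated with carbachol in lithium chloride buffer; higher means more IMPase inhibition seen as more IP1 and lower FRET ratio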
# Target sequence (P97697 whole entry, looked up): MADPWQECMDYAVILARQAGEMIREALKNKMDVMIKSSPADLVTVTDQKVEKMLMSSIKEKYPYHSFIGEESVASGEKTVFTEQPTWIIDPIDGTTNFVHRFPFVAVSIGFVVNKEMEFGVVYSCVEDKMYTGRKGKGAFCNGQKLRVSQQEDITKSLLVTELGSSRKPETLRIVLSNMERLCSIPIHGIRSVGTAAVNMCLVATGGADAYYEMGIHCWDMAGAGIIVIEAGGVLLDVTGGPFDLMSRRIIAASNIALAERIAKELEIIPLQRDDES
#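 CHO-M1 cells (CHO stably expressing M1 receptor), compound up to 46 uM final, stimulated with carbachol (50 uM as added) in buffer with 50mM LiCl, pH 7.4, 30 min at 37C. Cytosolic IP1 read by TR-FRET; AC50 from Hill fits.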
# IMPase Li cell: membrane-permeable IMPase blocker, potentiated with lithium; CHO-M1 cells, IP1 TR-FRET (IP-One), carbachol + lithium; Potency, µM (titrated, usually from 59.4 µM), most hits filed as inhibitors; 210,000 compounds, 0.35% hits; AID 1457;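 also: IP1 builds up when IMPase is blocked and the TR-FRET signal falls; nearly all actives have a fitted effect of over 50% in size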
#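 CHO-M1, 2000 cells/well, 16–30 h culture; cpd + low Li+, 30 min 37C; lysis with d2-IP1/Eu-anti-IP1 Ab, 10 min RT; TR-FRET 665/620 ratio and 620 channel; AC50 via Hill.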
# HPGD block: HPGD (human) dehydrogenase inhibition | P15428 | purified HPGD, NADH fluorescence kinetic, PGE2 substrate | Potency, µM, usual class: inhibitors | 150,000 compounds, 4.3% hits | AID 894; active = well fitted inhibition curve with a large enough effect, not every such curve was filed as active; inconclusive = small, poorly fitted or top-dose-only effect, or another doubt; inactive = no such curve, though single readings can be large or run the other way
#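 NADH formation kinetics: reaction with 30 uM PGE2 and 1 mM NAD+ (final), 20 nM enzyme, Tris-HCl pH 8 with Tween 20, after 15 min compound preincubation at room temperature. Fluorescence change, last versus first of five reads.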
# PNC inhibitor: perinucleolar compartment assembly inhibition. PC3M PTB-GFP, PNC prevalence imaging, 16 h; active compounds read low. 140,000 compounds, 3.1% hits. AID 2417. activity change (PNC), negative = inhibition, % at 10 µM;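 active = readout at or below -70, meaning at least 70% loss of cells showing the perinucleolar compartment, a nuclear body marking cancer cells; inconclusive = readout between -30 and a set limit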
#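 Read-out is percentage of cells bearing a perinucleolar compartment, from automated 20x imaging of fixed, Hoechst-stained PC3M PTB-GFP cells. Cells were seeded 4 h, then exposed 16 h to compound (23 nl of library stock) in duplicate plates.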
# Numbers stand for hits; – = inactive; ? = inconclusive; · = no result shown; ! = a repeat was not active; [ ] = another dose, or the depositor's remark. The list is not random: actives were taken first. Their share in the collection is about 11%. Unless noted, calls follow the shape of the dose curve; as a rule, active = well fitted curve in the direction sought with a large enough effect; inconclusive = small, poorly fitted or top-dose-only effect, or another doubt; inactive = no such curve, though single readings can be large; an effect the other way counts as inactive or inconclusive.
SMILES,ALOX12 inhib,ALDH1A1 block,IMPase inh,IMPase Li cell,HPGD block,PNC inhibitor
Cc1ccc2nc(SCC(=O)NCc3cccs3)[nH]c2c1,·,–,·,–,·,·
Cc1cccc(NC2=CC(c3cccc(Br)c3)N(c3cccc(C)c3)C2=O)c1 (stereo not given),·,·,–,·,·,·
COc1ccc2cc(C(=O)Nc3ccc(F)cc3)sc(=O)c2c1OC,–,–,–,–,–,–
Cc1cccc(CSc2ccc(-c3ccco3)nn2)c1,–,?,–,–,–,?
CCOCC(=O)Nc1ccc(F)c(F)c1,–,–,–,–,28µM,–
CCc1ccc2c(Cl)c(C(=O)N/N=C/c3c[nH]c4ccccc34)sc2c1,–,13µM,–,–,–,–
CC1CCc2c(sc(NC(=O)Cc3ccccc3)c2C(=O)Nc2ccc(Cl)cc2)C1 (stereo not given),·,·,–,·,·,·
O=C(NCc1ccccc1)N[C@@H](Cc1c[nH]c2ccccc12)C(=O)O,–,–,–,·,·,–
CCOC(=O)c1ccc(NC(=O)/C(C#N)=C/c2ccc(OC)cc2)cc1,·,·,–,·,·,·
O=C(Nc1ccccc1)N1CCCC2(CCN(S(=O)(=O)c3ccccc3)CC2)C1,–,?,·,–,–,·
CC(=O)c1sc(NC(=O)C(C)C)nc1C,–,–,?,11.2µM,–,–
O=S(=O)(c1ccc(Cl)c(NC(=S)Nc2ccccc2N2CCOCC2)c1)N1CCOCC1,–,20µM,·,–,–,?
Cc1ccccc1NC(=S)NNC(=O)c1csc2c1CCC(C)C2 (stereo not given),?,20µM,–,–,–,?
Cc1cc(C(=O)COC(=O)Cc2n[nH]c(=O)c3ccccc23)c(C)n1-c1cccc(C(F)(F)F)c1,–,7.94µM,–,–,–,–
COc1ccc(/C=N\NC(=O)c2cccc([N+](=O)[O-])c2)cc1Cn1cc([N+](=O)[O-])cn1,·,20µM,·,–,·,·
COc1ccc(-n2c(O)c(/C=N/NS(=O)(=O)c3ccc(C)cc3)c3ccccc3c2=O)cc1OC,–,?,·,–,–,–
CCOC(=O)c1c(NC(=O)C2CC(Cl)=CCC2C(=O)O)sc2c1CC(C)(C)OC2 (stereo not given),·,–,·,–,·,·
O=C(COC(=O)c1cc[n+]([O-])cc1)Nc1ccccc1Cl,·,–,·,–,·,·
COC(=O)C(NC(=O)c1ccc(C)cc1)(Nc1cccc(C)n1)C(F)(F)F (stereo not given),–,–,–,–,–,-100.0
CC(C)[C@@H]1[C@H]2CC[C@H](C2)[C@H]1N,–,–,–,–,–,·
CCNC(=S)N/N=C/c1ccccc1[N+](=O)[O-],·,–,·,–,·,·
CC1CCN(c2nc3ccccc3nc2SCC(=O)Nc2ccccc2C(C)C)CC1,·,·,–,·,·,·
CCc1nnc(NC(=O)c2cccc(S(=O)(=O)N(C)c3ccccc3)c2)s1,–,–,–,–,28.2µM,–
CCOC(=O)N1N=C(CC)CC1(O)C(F)(F)F (stereo not given),–,–,–,–,–,-85.9
Nc1nc(-c2c[nH]c3ccccc23)cs1,–,7.9µM,–,–,–,–
SMILES,ALOX12 inhib,ALDH1A1 block,IMPase inh,IMPase Li cell,HPGD block,PNC inhibitor
CCOc1ccc(/C=C/[N+](=O)[O-])c2ccccc12,?,28µM,–,–,11µM,–
CCCCOc1ccc(OCCCN2CCOCC2)cc1,–,–,–,–,–,–
O=C(NCCCN1CCOCC1)c1ccc2c(=O)n(CCc3ccccc3)c(=O)[nH]c2c1,–,?,–,–,–,-95
COC(=O)CSc1nc2nc(C)cc(C)n2n1,–,–,–,–,–,-85
COc1cc(Cl)nn(-c2ccccc2)c1=O,–,–,·,–,–,?
Cc1ccc(C)c(S(=O)(=O)N2CCC(c3nc4c(nnn4Cc4ccc(F)cc4)c(=O)[nH]3)CC2)c1,–,–,–,–,12.6µM,–
Cc1cc(N2CCOCC2)nc(SCC(=O)c2ccc(Cl)cc2)n1,–,–,–,–,–,–
Cc1nc2oc3c(NCc4ccccc4)ncnc3c2c2c1COC(C)(C)C2,–,?,–,–,?,–
O=C(CSc1nc2ncccc2[nH]1)c1ccc(F)cc1,–,?,–,–,–,–
O=c1nc2cccc3c2=c(/c1=C(\O)c1ccccc1)c1ccccc1c3=O,·,0.631µM,·,–,·,·
O=C(COC(=O)CCCOc1ccc(Cl)cc1Cl)NCc1ccccc1,–,–,·,–,?,–
COc1cccc(C(=O)CN(C(=O)c2ccc(Cl)c(Cl)c2)N2C(=O)c3ccccc3C2=O)c1,–,14µM,–,–,–,?
Cc1c(C(=O)OCC(=O)c2ccc3c(c2)OCCO3)oc2ccccc12,–,–,–,–,–,–
Cc1cc(NC(=O)COC(=O)COc2cccc3c2OC(C)(C)C3)no1,–,–,–,–,–,–
O=C(N/N=C/c1ccc2c(c1)OCO2)/C(=C/c1ccc2c(c1)OCO2)NC(=O)c1ccccc1,–,–,–,–,?,?
CCCCN(C(=O)CN1CCOCC1)c1c(N)n(CC(C)C)c(=O)[nH]c1=O,–,–,–,·,·,-81
COC(=O)c1ccccc1NC(=O)c1noc2c1CCC2,–,?,–,–,–,–
c1ccc(CN2CCN(c3nc4ccccc4n4cnnc34)CC2)cc1,–,–,–,–,14µM,–
O=C(CCNc1cccc(F)c1)c1cc2ccccc2o1,·,0.025µM,·,–,·,·
COc1ccc(-n2c(=O)c(-c3cccs3)nc3cnc(Nc4cccc(OC)c4)nc32)cc1,–,–,·,–,–,·
CCCc1nc2ccccc2c(C(=O)OC(C)C(=O)NCc2ccc3c(c2)OCO3)c1CC (stereo not given),–,4.5µM,·,–,–,?
c1csc(Cn2nnnc2CN2CCN(c3nc4ccccc4s3)CC2)c1,–,16µM,–,–,–,?
Cc1cccc(CC2CC(=O)N(c3nc4ccccc4s3)C2=O)c1 (stereo not given),·,–,·,–,·,·
CNC(=O)[C@H](C)[C@H]1C[C@]1(C)[C@H](NC(=O)OCc1ccccc1)c1ccccc1,–,7.94µM,·,–,–,·
COc1ccc(CNc2ccc(-c3ccccc3OC)nn2)cc1,–,–,–,–,15.8µM,?
SMILES,ALOX12 inhib,ALDH1A1 block,IMPase inh,IMPase Li cell,HPGD block,PNC inhibitor
CN1CCN(c2ncc3nc(-c4cccs4)c(=O)n(CCC#N)c3n2)CC1,·,?,·,–,·,·
O=C(Nc1nccs1)c1cc(-c2ccccc2)nc2ccccc12,–,–,·,–,18µM,–
Cc1ccc(C(=O)c2cc([N+](=O)[O-])ccc2N2CCOCC2)cc1,–,?,·,–,–,-95.6
C/C=C(/CC[C@@H](C)[C@H]1CCC2C3=CC[C@H]4[C@H](C)[C@@H](O)CC[C@]4(C)C3CC[C@@]21C)C(C)C (stereo not given in full),–[0.00818 µM],?,·,–,–,·
CCOC(=O)C1(CC)NC(c2ccco2)C2C(=O)N(CC)C(=O)C21 (stereo not given),–,–,–,–,–,?
COc1cccc(CNC(=O)CCC2CCCN(C(=O)Cc3ccccc3F)C2)c1 (stereo not given),·,11µM,·,–,·,·
Cc1nnc(Sc2cc(NCCO)c([N+](=O)[O-])c3nonc23)s1,·,–,·,–,·,·
CCn1c(SCC(N)=O)nnc1-c1ccc(S(=O)(=O)N2CCN(C)CC2)cc1,–,?,–,–,–,?
COc1ccccc1N1CCN(C(=O)CCn2c(=O)[nH]c3ccccc3c2=O)CC1,–,–,–,–,–,-107.0
Cc1ccc(S(=O)(=O)N/N=C/c2ccc(OS(=O)(=O)c3ccc(C)c([N+](=O)[O-])c3)cc2)cc1,–,5µM,–,–,–,?
Cc1nc2c(nnn2Cc2ccccc2)c(=O)[nH]1,·,–,·,–,·,·

# Assay outcomes deposited in PubChem by National Center for Advancing Translational Sciences (NCATS).
